Data published in PubChem BioAssay AID504332 (National Center for Advancing Translational Sciences (NCATS), 2011).
The campaign covered roughly 350,000 compounds. About 31,000 (8.9%) were called active. Roughly 15% stayed inconclusive and do not appear here. The sample holds actives, similar compounds and a random draw of the others, so the mix is not that of the screen. Calls come from the whole dose curve; as a rule, active = well fitted inhibition curve with a large enough effect; inconclusive = small, poorly fitted or top-dose-only effect; inactive = no such curve, though single readings can be large or run the other way.

target: Histone-lysine N-methyltransferase EHMT2 (Homo sapiens) (UniProt Q96KQ7); assay: qHTS Assay for Inhibitors of Histone Lysine Methyltransferase G9a; conditions: G9a H3K9 monomethylation, AlphaScreen, 2 h; series mostly up to 59 µM; activity, negative = inhibition: at the top concentration; note: nearly all actives have a fitted effect of over 75% in size
In short: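 Enzyme 20 nM + cpd, 15 min RT; add b-H3K9 pep 500 nM / SAM 20 uM; 2 h RT; anti-H3K9me1 Ab 0.5 ug/mL + SA donor / anti-rabbit acceptor beads 20 ug/mL each, 10 min; AlphaScreen read.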
% is set by controls: 0 for no effect and ±100 for the full control effect; potency is the fitted concentration of half-maximal effect.

Sequence of Histone-lysine N-methyltransferase EHMT2 (Homo sapiens) (Q96KQ7 913-1193 limits assumed): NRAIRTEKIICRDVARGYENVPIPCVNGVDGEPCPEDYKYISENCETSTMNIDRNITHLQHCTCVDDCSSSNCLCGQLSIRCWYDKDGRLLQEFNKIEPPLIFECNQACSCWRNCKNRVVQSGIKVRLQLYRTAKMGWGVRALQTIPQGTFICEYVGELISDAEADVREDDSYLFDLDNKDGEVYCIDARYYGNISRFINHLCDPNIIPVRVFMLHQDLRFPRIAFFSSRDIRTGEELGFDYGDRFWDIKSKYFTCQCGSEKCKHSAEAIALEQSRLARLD

activity, negative = inhibition, inactive:
C#CCOCCOCCOCCNc1nc(N2CCN(C(=O)Cn3cc(CCCCN)nn3)CC2)nc(N2CCN(C(=O)[C@H](CCCCN)n3cc(CCC(=O)O)nn3)CC2)n1 5.8% [at 2.33 µM]
O=C(NCCc1ccccc1)c1ccc2c(c1)N(Cc1ccc(F)cc1)C(=O)c1ccccc1S2(=O)=O -0.301%
O=C(NCCN1CCOCC1)/C(=C/c1ccc(F)cc1)NC(=O)c1ccccc1 8.68% [at 102 µM]
COc1cc(Br)cc2cc(S(=O)(=O)c3ccccc3)c(=O)oc12 -44.4%
O=C(Nc1ccc2nc(SCC(=O)N3CCCc4ccccc43)sc2c1)c1ccc(Cl)cc1 -5.84%
COc1ccc(N2C(=O)C3CCCN3C2c2cccc(OC)c2)cc1 (stereo not drawn) -0.251% [at 102 µM]
COC(=O)c1c(NC(=O)CCCC(=O)O)sc2c1CCCCC2 23% [at 12.7 µM]
COc1ccc(N2CCN(Cc3nc4c(c(=O)[nH]c(=O)n4C)n3Cc3ccc(Cl)cc3)CC2)cc1 -33.5%
O=C(C1CCN(S(=O)(=O)c2cnc[nH]2)CC1)N1CCN(Cc2ccc3c(c2)OCO3)CC1 -12% [at 12.7 µM]
CCOC(=O)c1sc(NC(=O)/C=C/c2ccc(C(C)C)cc2)c(C(=O)OCC)c1C 3.39%
O=C(CSc1nnc(-c2ccco2)o1)NCC(=O)c1ccccc1 81.8%
O=C(O[C@H]1[C@H](Cc2ccccc2)NS(=O)(=O)[C@H]2C[C@@H]3C=C[C@]12O3)c1ccc([N+](=O)[O-])cc1 -6.93% [at 2.33 µM]
CCOC(=O)C1=C(C)NC(=O)NC1c1ccccc1 (stereo not drawn) -1.24% [at 102 µM]
CCN(C(=O)CSc1ncnc2c1cnn2-c1ccccc1)C1CCS(=O)(=O)C1 (stereo not drawn) 7.57% [at 0.501 µM]
CCOC(=O)CSc1nc2ccc(C)cc2[nH]1 -14.7%
CCN(CC(=O)Nc1ccccc1OC)C(=O)CC1CC2CCC1C2 (stereo not drawn) -48.1%
Cc1ccccc1CN1C(=O)c2ccccc2Sc2ccc(C(=O)NCCCN3CCOCC3)cc21 -26.2%
Cc1cccc(C)c1-n1ncc(C(=O)NCCCN2CCCCC2)c1C1CCN(C(=O)OC(C)(C)C)CC1 -25%
Cc1ccc(CN2C(=O)N/C(=C/c3cc(C)n(-c4ccccn4)c3C)C2=O)cc1 -0.497%
O=C(CSc1nnc(-c2ccco2)n1Cc1ccccc1)NC(=O)NCc1ccco1 -51%
CC(C)c1nc2ccc(C(=O)O)cc2[nH]1 9.16% [at 102 µM]
Cc1sc(NC(=O)c2ccc3ncsc3c2)c(C(N)=O)c1C -49.7% [at 102 µM]
COc1cccc(N2CC(NS(=O)(=O)c3ccc(Cl)cc3)CC2=O)c1 (stereo not drawn) -30.1% [at 102 µM]
CCn1c2ccccc2c2cc(NC(=O)COc3ccc(C)cc3C)ccc21 -36%
O=C(c1ccc(Br)cc1)N(Cc1cccs1)c1ccc(F)cc1 65%
O=C(CCn1c(=O)c2sccc2n(Cc2ccc(F)cc2)c1=O)NCc1ccc2c(c1)OCO2 -1.21%
Cn1c(C(=O)Nc2cccc(C(F)(F)F)c2)cc2c(=O)n3ccccc3nc21 -32.2%
O=C1C=C(c2cccc(Cl)c2O)C[C@@H](c2ccc(F)cc2)C1 4.95% [at 0.501 µM]
CN1C/C(=C/c2cccs2)C(=O)/C(=C\c2cccs2)C1 1.72% [at 12.7 µM]
CN1c2ccc(Cl)cc2-c2nc(SCC(=O)Nc3cc(F)ccc3F)ncc2S1(=O)=O 2.07%
CC1CC(C)CN(c2ccc(S(=O)(=O)N3CCOCC3)cc2)C1 (stereo not drawn) -7.51% [at 12.7 µM]
CCC(CC)C(=O)N1CCN(c2cccc(C)c2C)CC1 -9.41%
O=C(C1CCC(=O)N(C2CC2)C1)N1CCN(c2ccc(Cl)cc2)CC1 (stereo not drawn) 20.8% [at 102 µM]
Cc1ccc(NC(=S)NC2CCCC2)cc1 23.8% [at 0.501 µM]
C/C(=N\NC(=O)Cc1ccc(Cl)cc1)c1ccccn1 32.8% [at 102 µM]
CN1C(C(=O)NCC2CC2)CC2Cn3c(nc4ccccc43)C21 (stereo not drawn) 2.03% [at 2.33 µM]
COc1cccc(-n2c(N)cc(=O)nc2SCC(=O)Nc2cc(C)on2)c1 40% [at 102 µM]
Cc1cccc(C)c1N1CCN(S(=O)(=O)N2CCCCC2)CC1 50.4% [at 102 µM]
NC(=O)Cc1ccc2c(c1)[nH]c1ccccc12 15.3% [at 102 µM]
CCOC(=O)c1c(C)[nH]c(C)c1S(=O)(=O)NCC(=O)NCc1cccc(C)c1 7.2%
CCn1cc(CN2CCC(n3nccc3NC(=O)CCCc3ccccc3)CC2)c(C)n1 20.1% [at 102 µM]
Cc1ccc2[nH]c(=O)c(-c3nc4c(C)cccn4c3NCc3ccco3)cc2c1 23.2%
COc1ccc(-n2nc3c(c2NC(=O)c2ccc(N4C(=O)CCC4=O)cc2)CSC3)cc1 20.2% [at 102 µM]
CC(=O)c1c(C)[nH]c(C(=O)COc2ccc3c(C)cc(=O)oc3c2)c1C -2.97% [at 12.7 µM]
COc1ccc(S(=O)(=O)N2CCSCC2)cc1 1.31% [at 102 µM]
COc1ccc(-c2c(C)c3ccc(O)c(CN4CCCC4)c3oc2=O)cc1OC 13.2%
CCOC(=O)N1CCN(C(=O)COc2ccc3oc4c(c3c2)CCCC4)CC1 14.4% [at 2.33 µM]
COc1ccc2c(c1OC)C(=O)OC2c1c(O)nc(SC)n(-c2ccccc2)c1=O (stereo not drawn) 4.51% [at 12.7 µM]
Cc1cccc(N2CCN(S(=O)(=O)c3ccc4[nH]c5c(c4c3)CCCCC5)CC2)c1C -34.1%
O=C(O)c1ccccc1-c1ccccc1C(=O)Nc1nccs1 2.15%
COc1ccc(OC)c(NC(=O)C2CCN(S(=O)(=O)c3ccc(C)cc3)CC2)c1 -3.4%
COc1ccccc1N1CCN(CC(=O)Nc2ccnn2C2CCCC2)CC1 10.3% [at 2.33 µM]
COc1cccc(N2CCN(S(=O)(=O)c3ccc4c(c3)CCCN4C(C)=O)CC2)c1 3.68%
CCCCN1C(=O)C(C)=C(C)C1OCCc1ccc(OC)c(OC)c1 (stereo not drawn) -12% [at 0.501 µM]
CCOc1cccc(CNC(=O)c2ccc(N3CCCC3)c(NC(=O)Nc3ccccc3CC)c2)c1 -4.88%
c1ccc(-c2noc(-c3cccs3)n2)nc1 9.04%
COc1cccc(/C=C2\Sc3ccc(C(=O)NCC4CCCO4)cc3N(C)C2=O)c1 (stereo not drawn) 5.24% [at 102 µM]
COC(=O)Cc1ccc(OC(=O)C2CCN(S(=O)(=O)c3ccc(OC)c(OC)c3)CC2)cc1 13.8% [at 12.7 µM]
Cc1cc2nc(-c3ccc(NC(=O)c4cc5ccccc5o4)cc3)oc2cc1C -32.2%
COc1ccc(C)cc1NC(=O)CCCN1C(=O)NC(C)(C)C1=O 20.4% [at 2.33 µM]
Cc1ccc(C)c2[nH]c(=O)c(CCNC(=O)c3cccs3)cc12 2.66% [at 102 µM]
COc1ccc(NC(=O)CSc2nc3ccccc3[nH]2)cc1 -3.73%
Cc1nc2sc(C)c(C)n2c(=O)c1S(=O)(=O)NCCc1ccc(Cl)cc1 -7.89%
COc1cccc(NC(=O)CSc2nnc(-c3cccnc3)o2)c1 -41.5% [at 102 µM]
CCN(CC)S(=O)(=O)c1ccc2c(c1)c(=O)c(C(=O)N1CCN(c3cccc(Cl)c3)CC1)cn2C 2.37%
COc1cc(/C=C2\C(=N)N3N=C(CC(=O)N4CCOCC4)SC3=NC2=O)cc(OC)c1OC 78.5% [at 102 µM]
CCc1nccn1S(=O)(=O)c1cc(Br)ccc1Br 4.79%
CCOC(=O)C1CCN(C(=O)C2CCCN(S(=O)(=O)c3ccc(OC)c(Cl)c3)C2)CC1 (stereo not drawn) 2.19% [at 102 µM]
CCOC(=O)c1ccc(NC(=O)C2CCN(S(=O)(=O)c3ccc4c(c3)CCCC(=O)N4)CC2)cc1 -28.9%
C/C(=N/NC(=O)c1ccc(Br)o1)c1ccc(C)o1 3.1%
CC(=O)N1CCc2c(sc(NC(=O)CCS(=O)(=O)c3ccccc3)c2C#N)C1 2.65% [at 102 µM]
Cc1ccc(NS(=O)(=O)c2ccc(N/N=C/c3ccccc3OCC(=O)O)c([N+](=O)[O-])c2)c(C)c1 -115%
O=C1CCC([N+](=O)[O-])C(c2ccccc2Br)N1 (stereo not drawn) 22.3% [at 102 µM]
CC(=O)c1ccc(Cc2ncc(C(F)(F)F)cc2Cl)s1 -41.4%
CCOC(=O)c1sc(NC(=O)CSc2nnc(-c3ccco3)o2)c(C(=O)OCC)c1C -13.7%

Potency, active:
O=C(O)C1OC(C(=O)O)C2C1C(F)(F)C2(F)F (stereo not drawn) 39.8 µM
Cc1nn(-c2ccccc2)c(Cl)c1/C=C/C(=O)c1ccc(O)cc1 15.8 µM
CC(=O)Nc1ccc(NC(=O)c2ccc3c(c2)C(=O)N(c2ccccc2C)C3=O)cc1 39.8 µM
CCOc1ccc(-n2c(SCC(=O)Nc3ccc(OC)cc3)nc3sc4c(c3c2=O)CCN(C)C4)cc1 39.8 µM
COc1ccc(S(=O)(=O)/N=C2\C=C(NS(=O)(=O)c3ccccc3)C(=O)c3ccccc32)cc1 8.91 µM
CCn1c2ccc(F)cc2c2nnc(SCCN3CCOCC3)nc21 44.7 µM
O=C(NNC(=S)NCCCN1CCOCC1)c1ccncc1 20 µM
CNCC(O)CN1CCN(c2ccccc2OC)CC1 (stereo not drawn) 50.1 µM
CN=c1scc(-c2cc(OC)ccc2OC)n1/N=C/c1c(C)[nH]c2ccccc12 12.6 µM
CCCCn1c(N)c(N(CC(C)C)C(=O)C2CSC3(C)CCC(=O)N23)c(=O)[nH]c1=O (stereo not drawn) 50.1 µM
O=C(Oc1ccc(C(=S)N2CCOCC2)cc1)c1ccc(F)cc1 35.5 µM
Brc1ccccc1C1N=C(c2ccccc2)NO1 (stereo not drawn) 50.1 µM
CN1CCN(c2nc(Nc3ccc(O)cc3)nc3ccccc23)CC1 25.1 µM
C=CCn1c(SCc2c(C)noc2C)nc2sc3c(c2c1=O)CCC(C)C3 (stereo not drawn) 39.8 µM
CC1CCc2[nH]c3ccc(C(=O)N(C)CC(=O)Nc4cccc(F)c4)cc3c2C1 (stereo not drawn) 44.7 µM
O=C(NCc1cccs1)c1ccc2c(c1)ncn2C1CCCC1 50.1 µM
C=CCn1c(-c2sc(-c3ccccc3)nc2C)n[nH]c1=S 3.16 µM
Cc1ccc(N(Cc2cc(=O)[nH]c3ccccc23)C(=O)CCl)cc1 11.2 µM
